Results as given in PMC4336329 (PLoS ONE, 2015).
Hit rate of the full screen: of about 310,000 compounds, about 14,000 (4.5%) showed an effect of 50% or more. The effect is printed as a negative number. For the sample, strong results were picked, then their nearest neighbours and some compounds at random.

biological target: human ether-à-go-go-related gene (hERG) potassium channel (human, UniProt Q12809); test: primary screen, population patch clamp on CHO cells stably expressing hERG; higher = less effect of the substance
Sequence (Q12809 whole entry, looked up): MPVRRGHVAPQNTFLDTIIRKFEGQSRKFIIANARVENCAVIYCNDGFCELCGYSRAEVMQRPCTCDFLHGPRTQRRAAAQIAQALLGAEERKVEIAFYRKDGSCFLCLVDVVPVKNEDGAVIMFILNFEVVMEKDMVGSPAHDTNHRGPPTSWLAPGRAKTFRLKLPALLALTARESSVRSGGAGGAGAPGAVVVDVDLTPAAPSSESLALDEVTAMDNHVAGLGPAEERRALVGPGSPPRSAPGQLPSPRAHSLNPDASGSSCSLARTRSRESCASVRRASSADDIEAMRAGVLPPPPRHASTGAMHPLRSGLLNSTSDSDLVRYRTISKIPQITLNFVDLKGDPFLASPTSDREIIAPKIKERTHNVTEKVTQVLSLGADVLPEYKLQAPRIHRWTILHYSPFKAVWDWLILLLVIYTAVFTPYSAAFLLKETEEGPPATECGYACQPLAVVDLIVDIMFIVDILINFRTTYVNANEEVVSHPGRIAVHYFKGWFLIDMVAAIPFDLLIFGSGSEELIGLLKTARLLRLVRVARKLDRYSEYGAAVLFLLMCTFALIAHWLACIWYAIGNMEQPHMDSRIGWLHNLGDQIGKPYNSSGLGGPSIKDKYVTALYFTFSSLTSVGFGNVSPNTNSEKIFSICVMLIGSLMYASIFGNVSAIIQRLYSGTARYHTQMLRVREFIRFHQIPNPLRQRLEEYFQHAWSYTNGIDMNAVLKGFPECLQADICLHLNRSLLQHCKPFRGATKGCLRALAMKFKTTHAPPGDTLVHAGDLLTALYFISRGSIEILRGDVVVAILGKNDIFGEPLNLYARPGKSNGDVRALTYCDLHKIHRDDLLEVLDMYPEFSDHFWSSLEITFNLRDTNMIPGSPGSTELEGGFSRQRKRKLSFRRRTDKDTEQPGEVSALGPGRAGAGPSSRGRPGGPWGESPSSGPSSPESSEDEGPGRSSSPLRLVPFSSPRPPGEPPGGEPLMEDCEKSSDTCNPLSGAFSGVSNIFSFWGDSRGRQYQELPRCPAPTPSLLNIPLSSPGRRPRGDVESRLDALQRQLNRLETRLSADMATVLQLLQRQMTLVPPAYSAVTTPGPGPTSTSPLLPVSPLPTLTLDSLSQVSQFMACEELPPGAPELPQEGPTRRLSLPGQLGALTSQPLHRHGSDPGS
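Note: peak tail current of the secondary pulse compared with the same well before compound.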

| SMILES | hERG current change (%, negative = inhibition) at 10uM |
| --- | --- |
| CN1CCCN(Cc2nc(-c3cccc(C(F)(F)F)c3)no2)CC1 | -60.2% |
| COc1cc(CN2CCC(Cc3ccccc3)CC2)cc([N+](=O)[O-])c1O | 0.943% |
| O=C(Nc1ccccc1Cc1ccccc1)c1ccc2c(c1)SC1=NS(=O)(=O)CCN12 | -5.78% |
| c1ccc(-c2nnc(C(c3ccccc3)c3ccccc3)o2)cc1 | 6.86% |
| CN(Cc1ccc(OC(F)F)cc1)C(=O)c1ccc2nccnc2c1 | -67.8% |
| OCC1(Cc2ccccc2)CCCN(Cc2cn[nH]c2-c2ccccc2)C1 (stereo not shown) | -16.4% |
| CCOc1ccc(/C=N/NC(=O)c2ccccc2O)cc1CN1CC2CC(C1)c1cccc(=O)n1C2 (stereo not shown) | -16.7% |
| O=C(Nc1cccc(Cl)c1N1CCOCC1)c1ccc([N+](=O)[O-])o1 | 2.67% |
| CC(C)(C)CC(=O)NCCc1csc(-c2ccccc2)n1 | -7.63% |
| CN(CCCN1CCOCC1)C(=O)c1cc(COc2c(F)cccc2F)on1 | 2.44% |
| NS(=O)(=O)c1cccc(NC(=O)COC(=O)C2(c3cccc(F)c3)CCCC2)c1 | -6.66% |
| O=C(Cn1nnc(-c2ccccc2)n1)Nc1cccc(S(=O)(=O)N2CCOCC2)c1 | -56.2% |
| CSc1scc2c1-c1nc(SCC(=O)C(C)(C)C)ncc1CC2 | 11% |
| Cc1cc(C)nc(NC(=O)c2ccccc2O)n1 | 18.3% |
| O=C(NN1C(=O)c2ccccc2NC1c1ccc([N+](=O)[O-])o1)c1ccc(Br)cc1 (stereo not shown) | -72.7% |
| Cc1cc(-c2cc(C(=O)NC3CCCC3)on2)nc(NC2CCCC2)n1 | 4.57% |
| Cc1ccc(CN(Cc2cc3cc(C)ccc3[nH]c2=O)C(=O)N2CCOCC2)cc1 | -13.2% |
| Cc1ccc(S(=O)(=O)NCC(=O)N(CC(=O)NCc2ccco2)Cc2ccco2)cc1 | -23.5% |
| CN(C)C(=O)COC(=O)c1ccccc1NC(=O)c1ccco1 | -15.7% |
| C=CCc1cccc2cc(C(=O)N(CC)CC)c(=O)oc12 | -6.47% |
| O=c1[nH]c2ccccc2c2nc(-c3cccc(S(=O)(=O)N4CCCC4)c3)nn12 | 21.2% |
| N#CC1=C(SCc2ccccc2)NC(=O)CC1c1ccco1 (stereo not shown) | 10.9% |
| CCN(CC(=O)NCc1ccc(F)cc1)C(=O)Cc1ccc(OC)cc1 | -63.5% |
| CCc1ccccc1N(CC(=O)NCc1ccco1)C(=O)CCC(=O)Nc1nccs1 | 0.493% |
| COc1ccc(-c2cc(C3CCN(Cc4cccc(C(F)(F)F)c4)CC3)[nH]n2)cc1 | -55.2% |

| SMILES | hERG current change (%, negative = inhibition) at 10uM |
| --- | --- |
| CCOC(=O)C1(Cc2cccc(OC)c2)CCN(Cc2cccn2-c2nccs2)CC1 | -72% |
| CCOc1ccc(Cl)cc1CNCCc1ccccc1F.Cl | -59.8% |
| CCCN1CCC(=NNC(=O)CSc2cc(C)c(Br)cc2C)CC1 | -28% |
| O=C(Cc1csc(NC(=O)Nc2cccc(Cl)c2)n1)NCc1ccccn1 | -5.14% |
| Cc1c(C)n(C)c2ccc(C(=O)NCCCN3CCN(C)CC3)cc12 | 14.9% |
| COc1cc(Cl)c(CN2CCCC(CO)(Cc3ccccc3F)C2)cc1OC (stereo not shown) | -20.1% |
| COc1cc(/C=N/NC(=O)COc2ccccc2[N+](=O)[O-])ccc1OC(=O)c1ccco1 | -1.29% |
| Cc1ccnc(OC(C(=O)O)C(OCCc2ccccc2)(c2ccccc2)c2ccccc2)n1 (stereo not shown) | 23.2% |
| CCS(=O)(=O)n1nc(-c2ccccc2)cc1N | 7.55% |
| CCN1CCN(C(=O)/C=C/c2ccc([N+](=O)[O-])cc2)CC1 | -64.2% |
| COc1ccc(/C=C(/NC(=O)c2ccc(Br)cc2)C(=O)N2CCOCC2)cc1 | 5.5% |
| CCn1c(N2CCN(S(=O)(=O)c3ccccc3C(F)(F)F)CC2)nc2ccccc21.Cl | -39.6% |
| CCOC(=O)c1sc(NC(=O)c2ccc(S(=O)(=O)N3CCOCC3)cc2)nc1-c1ccccc1 | -27.6% |
| Cc1ccc(-c2csc(NC(=O)CSc3nc(C)cc(=O)[nH]3)n2)cc1 | 1.07% |
| COc1cccc(NC(=O)CN2CCN(S(=O)(=O)c3ccc(F)cc3)CC2)c1 | -23.1% |
| Cc1ccc(CNC(=S)NC2CCC(C(C)(C)C)CC2)cc1 (stereo not shown) | 10.8% |
| O=C(CCCOc1ccccc1)N1CCN(c2ccccn2)CC1 | -8.9% |
| CCN(CC)C(=O)CN1CCC(c2nc3cc(C)c(C)cc3[nH]2)CC1 | -15.7% |
| Cc1cccc(C(=O)NN2S(=O)(=O)c3ccccc3S2(=O)=O)c1 | 18.2% |
| CC(C)C[C@H](NC(=O)N1c2ccccc2NC(=O)[C@@H]1C(C)C)C(=O)N[C@@H](Cc1ccccc1)C(=O)O | -2.11% |
| O=C(COc1ccc(Cl)cc1Cl)Nc1ccc(CN2CCCCC2)cc1 | -67.9% |
| COc1ccc(CCNC(=S)N2CCC(Cc3ccccc3)CC2)cc1OC | -41.1% |
| CCOc1cc(C)c(S(=O)(=O)Nc2ccc3cn[nH]c3c2)cc1C | 25.2% |
| CCc1ccc(NC(=O)C2CCN(S(=O)(=O)c3cnc[nH]3)CC2)cc1 | 9.27% |
| C/C(=N\NC(=O)Cn1nc(C)cc1C)c1ccc([N+](=O)[O-])cc1 | -17.6% |

| SMILES | hERG current change (%, negative = inhibition) at 10uM |
| --- | --- |
| CCN(CC)CCCC(C)NC(=O)c1c(NC(=O)c2ccccc2)sc2c1CCCC2.O=C(O)C(=O)O (stereo not shown) | -76.9% |
| O=C(CSc1cccc2cccnc12)N1CCCC1 | 12% |
| CCCCc1cc(=O)oc2cc(OCC(=O)NCC3CCC(C(=O)O)CC3)ccc12 (stereo not shown) | 18% |
| O=C(NCc1ccco1)c1ccccc1Br | 7.63% |
| CCOC(=O)Nc1ccc2c(c1)N(C(=O)N1CCN(C)CC1)c1ccccc1S2.Cl | -46% |
| CC(=O)c1ccc(NC(=O)/C(=C\c2cccs2)NC(=O)c2ccco2)cc1 | 17.9% |
| O=C(C1CCN(c2nc(-c3ccccc3)nc3c2CCC3)CC1)N1CCCC1 | -35.8% |
| CCCCCN(C(=O)CCC(=O)OCC(=O)N(CC#N)c1ccccc1)c1c(N)n(CCCC)c(=O)[nH]c1=O | -0.196% |
| Cc1ccc(CNC(=O)C2CCC(=O)N2Cc2ccccc2Cl)cc1 (stereo not shown) | 2.52% |
| O=C(COc1ccc(Cl)cc1)N(Cc1ccccc1)c1ccccn1 | -36% |
| COc1ccc(NC(=O)Cn2nnc(C(=O)NCc3ccc4c(c3)OCO4)c2N)c(OC)c1 | 18.1% |
| O=C1CC2(CCN(C(=O)COc3ccccc3F)CC2)Oc2ccccc21 | -49.1% |
| CCc1ccc(-c2nc(SCC(=O)NC3CCS(=O)(=O)C3)n[nH]2)cc1 (stereo not shown) | 4.84% |
| CC(=O)N1CCN(CCN2C(C)=CC(=C(C#N)C#N)C=C2C)CC1 | -3.8% |
| COc1cccc(CC2(CO)CCCN(C(=O)c3cc[n+]([O-])cc3)C2)c1 (stereo not shown) | 10.4% |
| O=C(COc1ccc(Cl)cc1)N1CCN(C(=O)c2cccs2)CC1 | -74.5% |
| CCOC(=O)Nc1ccc2c(c1)N(C(=O)C(C)N1CCCC1)c1ccccc1CC2.Cl (stereo not shown) | -60.2% |
| CC(=O)N1CCN(CC(O)COc2ccc(Br)cc2)CC1.O=C(O)C(=O)O (stereo not shown) | -10.7% |
| CC(C)CCNC(=O)NC(=O)CSc1nnc2ccccn12 | 15.6% |
| COc1ccc(CNC(=O)C(c2cccs2)N(C(=O)c2csnn2)C2CC2)cc1 (stereo not shown) | -12.2% |
| CC1(NC(=S)Nc2ccccc2)CCS(=O)(=O)C1 (stereo not shown) | 13.8% |
| CN1C2C=C(N(C(=O)c3ccc(Cl)cc3)c3ccccc3)CC1CC2.Cl (stereo not shown) | -74% |
| CC1CCN(CCCNC(=O)C2CCC(CNS(=O)(=O)c3ccccc3)CC2)CC1 (stereo not shown) | 5.02% |
| O=C(O)C1(P(=O)(c2ccccc2)c2ccccc2)CCC1 | -3.46% |
| COc1ccc(CCNC(=O)c2ccc3c(c2)SC2=NS(=O)(=O)CCN23)cc1 | -60.4% |

| SMILES | hERG current change (%, negative = inhibition) at 10uM |
| --- | --- |
| Cc1cccc(OCC(=O)Nc2ccc(N3CCN(C(=O)c4ccco4)CC3)cc2)c1 | -28.1% |
| O=C(O)C(Cc1ccccc1)N1C(=O)/C(=C/c2ccccc2)SC1=S (stereo not shown) | -0.221% |
| CCCN(CCC)CC(O)CN(c1cc([N+](=O)[O-])ccc1OC)S(=O)(=O)c1ccccc1.Cl (stereo not shown) | -60.4% |
| CN(CCOc1ccccc1)C(=O)C1CCC(=O)N(CCN2CCOCC2)C1 (stereo not shown) | 16.5% |
| CCn1c(=S)sc2c(=O)n(-c3ccccc3)c(SC)nc21 | -11.2% |
| O=C(CSc1nnc(-c2cccs2)o1)N1CCCCC1 | 2.99% |
| N#CC1=C(N)OC2=C(C(=O)CC(c3ccco3)C2)C1c1ccc(OCc2c(F)cccc2Cl)cc1 (stereo not shown) | -1.84% |
| O=S(=O)(c1ccccc1)N1CCN(C(=S)Nc2ccc(F)cc2)CC1 | -3.33% |
| CSCCC(=O)N1CCCC(CNC(=O)c2ccc(-c3ccccc3)cc2)C1 (stereo not shown) | -73.2% |
| Cl.c1ccc(CCNCc2ccccc2)cc1 | -9.4% |
| CN(CCO)S(=O)(=O)c1ccc2c(c1)C(=NN)c1cc(S(=O)(=O)N(C)CCO)ccc1-2 | 9.76% |
| COc1ccc(C(=O)NCC(=O)NCC(=O)OCC(=O)c2ccc(Br)cc2)cc1 | 15.3% |
| COc1ccc(NC(=O)CC2SC(=O)NC2=O)cc1 (stereo not shown) | 26.8% |
| Cc1cccc(NC(=O)Cn2cnc3c(oc4ccccc43)c2=O)c1 | 12.5% |
| Cn1nc(C(=O)N2CCN(S(=O)(=O)c3ccccc3)CC2)c2ccccc2c1=O | -23% |
| CCn1cc(C(=O)NCCCN2CCCCCC2)c(=O)c2cc(S(=O)(=O)N3CCc4ccccc4C3)ccc21 | -77.7% |
| CCOC(=O)Cn1nc(C)cc1NC(=O)c1cccnc1 | 10% |
| CCOC(=O)C1(C)NC(c2ccco2)C2C(=O)N(c3ccccc3)C(=O)C21 (stereo not shown) | 10.4% |
| Cc1cc(Cl)ccc1OCC(=O)NCc1ccncc1 | -8.3% |
| c1cncc(-c2nc(-c3ccc4c(c3)OCCO4)cs2)c1 | -4.72% |
| O=C(NCCCN1CCCC1=O)C1CCN(S(=O)(=O)c2cccc(Cl)c2Cl)CC1 | -18.7% |
| O=S(=O)(NC1=NCCC1)c1cccc(NS(=O)(=O)c2ccc(OC(F)(F)F)cc2)c1 | 1.71% |
